Measured values published in PubChem BioAssay (NCATS).
Inconclusive results are not listed. A call without a number means that no potency is given here. A number with no mark means an inactive call. Activity calls are given as the source filed them. The call rests on the fitted dose curve; in most records, active means well fitted cell-killing curve with a large enough effect; inconclusive means small, poorly fitted or top-dose-only effect, or effect the other way; inactive means flat fitted curve, though single readings scatter.

Assays:
Test in all cases: Primary qHTS to identify gynecologic anti-cancer compounds using libraries of approved drugs and bioactive compounds (AID 1345084); further: nearly all actives have a fitted effect of over 55% in size
Conditions in all cases: Gynecologic cancer cell panel viability, ATPlite luminescence, 48 h; series mostly up to 57.5 µM
[1] = tested on: OV90
Outline: (§1)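 48 h compound exposure at 37 C, 5% CO2; five-point qHTS. ATPlite luminescence readout of cell ATP.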

[2] = tested on: PA-1
Outline: as §1

[3] = tested on: SKOV3
Outline: as §1

[4] = tested on: Tov-21-G
Outline: as §1

[5] = tested on: Tov112D
Outline: as §1
Potency means the concentration at half of the fitted maximal effect.

| Compound | Potency [1] | Potency [2] | Potency [3] | Potency [4] | Potency [5] | activity change, negative = cytotoxicity [1] | activity change, negative = cytotoxicity [2] | activity change, negative = cytotoxicity [3] | activity change, negative = cytotoxicity [4] | activity change, negative = cytotoxicity [5] |
| --- | --- | --- | --- | --- | --- | --- | --- | --- | --- | --- |
| O=C(N[C@H](Cc1ccccc1)C(=O)O)c1sc2cc(F)ccc2c1Cl | inactive | inactive | inactive | inactive | inactive | – | – | – | – | – |
| COc1cc(O)cc2c1C(=O)OC(C)CCCCCCC2 (stereo not given) | inactive | inactive | inactive | inactive | inactive | – | – | – | – | – |
| CC12CC34CC(O)C5C(CO)(CO)CC(=O)CC5(C)C3CC1C2C4 (stereo not given) | inactive | inactive | inactive | inactive | inactive | – | – | – | – | – |
| CC(C)C[C@H](NC(=O)[C@@H]1O[C@H]1C(=O)O)C(=O)NCCCCN=C(N)N | 28.2 µM (active) | inactive | inactive | inactive | inactive | – | – | – | – | – |
| CC(=O)N[C@H](Cc1c[nH]c2ccccc12)C(=O)OCc1cc(C(F)(F)F)cc(C(F)(F)F)c1 | inactive | inactive | inactive | inactive | inactive | – | – | – | – | – |
| C[C@@H]1O[C@@H](O[C@H]2[C@@H]3C=CO[C@@H](O[C@@H]4O[C@H](CO)[C@@H](O)[C@H](O)[C@H]4O)[C@@H]3[C@@]3(CO)O[C@@H]23)[C@H](O)[C@H](OC(=O)/C=C/c2ccc(O)cc2)[C@H]1OC(=O)/C=C/c1ccc(O)cc1 | inactive | inactive | inactive | inactive | inactive | – | – | – | – | – |
| C=C1C(OC(C)=O)CCC2(C)CC3(O)OC(=O)C(C)=C3CC12 (stereo not given) | inactive | inactive | inactive | inactive | inactive | – | – | – | – | – |
| COc1c2cc(c(O)c1OC)CCCCC(O)CCc1ccc(O)c-2c1 (stereo not given) | inactive | inactive | inactive | inactive | inactive | – | – | – | – | – |
| COC(=O)C(Cc1ccccc1)NC(=O)c1ccccc1 (stereo not given) | inactive | inactive | inactive | inactive | inactive | – | – | – | – | – |
| COc1cc(/C=C/C(=O)O[C@@H]2C[C@@](O)(C(=O)O)C[C@@H](O)[C@@H]2O)ccc1O | inactive | inactive | inactive | inactive | inactive | – | – | – | – | – |
| CC(=O)OCC1OC(O[C@H]2CC[C@@]3(C)C(CC[C@]4(C)C3CC=C3[C@@H]5CC(C)(C)CC[C@]5(C(=O)O)CC[C@]34C)[C@]2(C)CO)C(O)C(O)C1OC1OC(C)C(O)C(OC2OCC(O)C(O)C2O)C1O (stereo not given in full) | – | – | – | – | – | -3.49% [at 11.6 µM] | -3.48% [at 11.6 µM] | 19.9% [at 11.6 µM] | 6.07% [at 11.6 µM] | 0% [at 11.6 µM] |
| CC/C=C\C(O)C(O)C1=C(C)C(=O)C2(O1)C(=O)NC(OC)(C(=O)c1ccccc1)C2O (stereo not given) | inactive | inactive | inactive | inactive | inactive | – | – | – | – | – |
| CC/C=C/C(O)C(O)C1=C(C)C(=O)C2(O1)C(=O)NC(OC)(C(=O)c1ccccc1)C2O (stereo not given) | inactive | inactive | inactive | inactive | inactive | – | – | – | – | – |
| CC12CC(O)C(O)C=C1c1cc(O)cc(O)c1C(=O)O2 (stereo not given) | inactive | inactive | inactive | inactive | inactive | – | – | – | – | – |
| CC1=C2C[C@H]3OC(=O)[C@H](O)[C@@]4(O)[C@@H](C)[C@@H](O)[C@H](O)C([C@@]2(C)[C@H](O)[C@@H](O)C1)[C@@]34C (stereo not given in full) | inactive | inactive | inactive | inactive | inactive | – | – | – | – | – |
| CC1CC(=O)[C@]2(O)C(C(=O)OCCc3ccc(O)c(O)c3)=CO[C@@H](O[C@@H]3O[C@H](CO)[C@@H](O)[C@H](O)[C@H]3O)[C@H]12 (stereo not given in full) | inactive | inactive | inactive | inactive | inactive | – | – | – | – | – |
| CC(=O)OC/C(=C/C(=O)O)CC[C@@H]1C(CO)=CC[C@@H]2C(C)(C)CCC[C@@]12C | inactive | inactive | inactive | inactive | inactive | – | – | – | – | – |
| C=C1CCC2C(C)(C)CC(O)CC2(C)C1CCC(C)CC(=O)O (stereo not given) | inactive | inactive | inactive | inactive | inactive | – | – | – | – | – |
| C=C1CCC2[C@](C)(CO)CCC[C@@]2(C)[C@@H]1CCC1=CCOC1=O (stereo not given in full) | inactive | inactive | inactive | inactive | inactive | – | – | – | – | – |
| COc1cccc(Cn2ncc3c4sc(S(C)=O)cc4n(C)c3c2=O)c1 (stereo not given) | inactive | inactive | inactive | inactive | inactive | – | – | – | – | – |
| COc1cc(Nc2nc3c(s2)CCCC3c2ccccc2)ccc1-n1cnc(C)c1 (stereo not given) | – | – | – | – | – | 7.49% [at 11.6 µM] | 7.13% [at 11.6 µM] | 7.37% [at 11.6 µM] | 9.24% [at 11.6 µM] | 0.142% [at 11.6 µM] |
| CC1(C)C(=O)N2c3ccccc3C(O)(CC(C(=O)O)n3cnc4ccccc4c3=O)C2N1O (stereo not given) | inactive | inactive | inactive | inactive | inactive | – | – | – | – | – |
| OC[C@@]1(O)CO[C@@H](OC[C@H]2O[C@@H](Oc3ccccc3)[C@H](O)[C@@H](O)[C@@H]2O)[C@@H]1O | inactive | inactive | inactive | inactive | inactive | – | – | – | – | – |
| Cc1cc(C)c2nc(-c3ccccn3)cc(C(=O)Nc3ccc(S(=O)(=O)Nc4onc(C)c4C)cc3)c2c1 | inactive | inactive | inactive | inactive | inactive | – | – | – | – | – |
